The whole screen tested about 330,000 compounds, of which about 1,400 (0.42%) were called active. The entries come from a sample that favours actives as a whole. A number with no mark means an inactive call.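 Rule for the calls: active = inhibition above its plate's threshold, mean inhibition of all tested compounds on the plate plus 3 SD (cut at about 37% in these data); inactive = the rest.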
Target: Orexin/Hypocretin receptor type 1 (Homo sapiens) (UniProt O43613)
Assay: OX1R (HCRTR1) antagonists, primary screen, fluorescence, CHO/OX1R cells, Fluo-8 calcium, orexin A (AID 434989);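 note: 0% = orexin A challenge wells and 100% = SB-334867-A antagonist wells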
Conditions: Fluo-8 calcium fluorescence, at 5 µM, stronger effect = higher value

Chain of Orexin/Hypocretin receptor type 1 (Homo sapiens) (O43613 whole entry, looked up): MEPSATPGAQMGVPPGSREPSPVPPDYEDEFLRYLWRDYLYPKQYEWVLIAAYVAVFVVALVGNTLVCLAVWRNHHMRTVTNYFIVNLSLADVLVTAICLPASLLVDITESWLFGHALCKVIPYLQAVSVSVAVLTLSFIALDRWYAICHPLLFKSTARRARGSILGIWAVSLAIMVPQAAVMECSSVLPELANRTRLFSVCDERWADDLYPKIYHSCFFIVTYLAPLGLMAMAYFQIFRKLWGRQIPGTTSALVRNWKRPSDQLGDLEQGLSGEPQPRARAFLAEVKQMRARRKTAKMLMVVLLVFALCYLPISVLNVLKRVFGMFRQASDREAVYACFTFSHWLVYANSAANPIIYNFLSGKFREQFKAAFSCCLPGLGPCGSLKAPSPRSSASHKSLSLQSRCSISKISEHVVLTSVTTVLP

Structure (SMILES)	inhibition
CCCC(=O)NC(Nc1ccccc1OC)C(Cl)(Cl)Cl (stereo unspecified)	-0.68%
CCn1nnc2cc(C(=O)Nc3ccc(C(=O)OC(C)C)cc3)ccc21	-14.8%
COc1ccccc1NC(=O)CCCc1c[nH]c2ccccc12	-3.22%
CN(C)c1ccc(/C=C2\NC(=S)N(Cc3ccccc3)C2=O)cc1	91.7% (active)
Cc1noc(C)c1S(=O)(=O)N(C)C[C@H]1Oc2ccc(NC(=O)C3CCCCC3)cc2C(=O)N([C@H](C)CO)C[C@@H]1C	-7.01%
O=C(/C=C(O)/C=C/c1ccc(O)cc1)/C=C/c1ccc(O)cc1	88% (active)
Cc1ccc(S(=O)(=O)N(C)c2ccc(OCC(=O)OCc3ccc(C#N)cc3)cc2)cc1	0.88%
N#CC(=C1SC=CS1)c1nc(-c2ccccc2)cs1	89.5% (active)
CCN(CC)S(=O)(=O)c1ccc(N(C)Cc2cccc(OC)c2OC)nc1	39% (active)
COc1ccc(S(=O)(=O)N(C)C[C@H]2Oc3ccc(NS(=O)(=O)c4cccs4)cc3CC(=O)N([C@H](C)CO)C[C@H]2C)cc1	-17.2%
O=C(N[C@H]1C/C=C\C(c2cccc(F)c2)N(Cc2ccccc2)C(=O)C1)OCC1c2ccccc2-c2ccccc21 (stereo partly specified)	4.42%
Fc1ccc2[nH]c3c(N4CCSCC4)ncnc3c2c1	52.4% (active)
O=C(Nc1cccc(Br)c1)c1ccc2snnc2c1	-1.56%
C#CCOCCOCCOCCNc1nc(N2CCN(C(=O)[C@H](CCC(=O)O)n3cc(CN)nn3)CC2)nc(N2CCN(C(=O)[C@H](CCC(=O)O)n3cc(CN)nn3)CC2)n1	-6.85%
CC[C@]1(C(=O)OC)[C@H]2C(=O)N(Cc3ccccc3)C(=O)[C@H]2[C@H]2CN=C(SCc3ccc(C#N)cc3)N21	-5.92%
Cc1noc(C)c1NC(=O)Nc1cccc2c1O[C@H](CN(C)C(=O)Nc1ccccc1)[C@@H](C)CN([C@H](C)CO)C2=O	1.33%
O=C(/C=C/c1ccc2c(c1)OCCO2)c1ccc(O)cc1	-5.09%
CCC(C(=O)Nc1ccc(C(C)C)cc1)c1ccccc1 (stereo unspecified)	62.9% (active)
CCCCNS(=O)(=O)CCNCc1ccccc1OC	-14.5%
CN(C)C(=O)CCc1ccc2c3c([nH]c2c1)[C@]1(C)[C@@H](C(=O)N2CCCCC2)C[C@H](CC(=O)NCCC2=CCCCC2)C(=O)N1CC3	-30.3%
Cc1cc(C)nc(NC(=O)Nc2ccccc2C(F)(F)F)n1	-30.4%
COc1cc(/C=C/C(=O)Nc2ccc(OC)c(S(=O)(=O)N3CCOCC3)c2)ccc1OCC#N	9.74%
COc1ccc(CNC(=O)COC(=O)C(CCSC)N2C(=O)c3ccccc3C2=O)cc1 (stereo unspecified)	-29.7%
C[C@@H](CN1CCC[C@H]1CN1C(N)=NC[C@@H]1Cc1ccccc1)N1C[C@@H](Cc2ccccc2)N(CCCC2CCCC2)C1=N	-9.98%
N#C/C(=C1/CCCN1)c1ccccn1	-3.72%
COCCNC(=S)N/N=C/c1c(C)[nH]c2ccccc12	-0.83%

Source: PubChem BioAssay AID434989 (The Scripps Research Institute Molecular Screening Center, 2010)
